# Results as given in ChEMBL document CHEMBL4888484, “Replenishing the malaria drug discovery pipeline: Screening and hit evaluation of the MMV Hit Generation Library 1 (HGL1) against asexual blood stage Plasmodium falciparum ,using a nano luciferase reporter read-out” (2022).
# Hit rate of the full screen: of about 4,800 compounds, about 410 (8.5%) showed an effect of 50% or more. Many of the other results were omitted from the sample, so strong results are more common in it than they were.
# Tested on: Plasmodium falciparum
# Test: Confirmatory screen in NF54 pLDH assay, in single point, at 2uM, 72h
# Type: functional, Erythrocyte
# Conditions: timepoint 72 hour
row,Structure (SMILES),% Inhibition
1,Cc1cc(CS(=O)(=O)NCCOc2ccc(Cl)cc2)on1,2%
2,CC(C)(C)OC(=O)CN(c1cc(F)cc(F)c1)S(=O)(=O)c1ccc2nncn2c1,-2%
3,Cn1c(C(=O)N2CC[C@H](N)C2)ccc1-c1cccc(Br)c1,11%
4,COc1cccc(C(=O)c2c[nH]c(C(=O)NCc3cccc(C(F)(F)F)c3)c2)c1,6%
5,Cc1cc2nc(C)c(=O)n(Cc3ccc(C(=O)NCc4ccco4)cc3)c2cc1C,8%
6,CCN1C(=O)[C@]2(NC3(CCCCC3)C(=O)N2CC)c2ccccc21,-11%
7,Cc1ccc2nc(-c3cc4ccccc4o3)cn2c1,52%
8,Clc1ccc2c(c1)CC[C@@H]2NCc1nnc2n1CCC2,3%
9,O=C1OCc2cc(NC(=O)[C@@H]3COc4ccccc4O3)ccc21,10%
10,CN(C)c1cccc(C(=O)N2CCN(c3ncc(F)cn3)C(=O)C2)c1,10%
11,Cc1ccc(C(=O)N2CC(C)CC(C)C2)cc1NCc1ncc[nH]1 (stereo not given),8%
12,CCOc1c(CNC(C)(C)CC(C)(C)C)cccc1OC,5%
13,CC(C)COc1ccc(/C(N)=N/O)cc1,-20%
14,CC(C)(C)[C@H]1CCc2c(sc(NC(=O)C3(F)C(F)(F)C(F)(F)C(F)(F)C(F)(F)C3(F)F)c2C#N)C1,51%
15,COc1ccc(-n2ncc(Oc3cccc(C)c3)c(Nc3cccc(C(=O)NCc4ccc(F)cc4)c3)c2=O)cc1,30%
16,CC1(C)CCCc2sc(NC(=O)N[C@H]3CCOC4(CCC4)C3)nc21,1%
17,CCc1ccc(C(=O)Nc2cnc(-n3ccnc3)nc2)cc1,29%
18,Clc1ccc(Cn2cc(CNCCCn3ccnc3)c3ccccc32)c(Cl)c1,100%
19,COc1ccc(NC(=O)[C@@H](c2cc(OC)c(OC)c(OC)c2)N(Cc2ccccc2)C(=O)Cn2nnc3ccccc32)cc1,-15%
20,COc1cccc(Cn2c(=O)c3sccc3n(CC(=O)Nc3ccc4c(c3)OCO4)c2=O)c1,16%
21,CN(C)CCCNCc1ccc(Cl)cc1Cl,-7%
22,Cc1cc(C)c(C(=O)O)cc1NC(=O)c1oc(C2CC2)nc1C,-8%
23,Cc1ccc(S(=O)(=O)N(CC(=O)NC2CCN(C)CC2)c2cccc(Cl)c2)cc1,2%
24,C[C@@H](N)C(=O)N1CCc2cc(-c3ccccc3)ccc21,11%
25,Cc1c([C@@H](NCc2ncccc2O)C(C)C)oc2ccccc12,94%

row,Structure (SMILES),% Inhibition
1,O=C1CN(S(=O)(=O)c2ccc(C(F)(F)F)cc2)C2(CCCCC2)CN1CC1CC1,-14%
2,C[C@@H](C(=O)Nc1cccc2ccccc12)N1CCCCC1,7%
3,Cc1ccc2c(c1)N(C(=O)c1c[nH]c(C)cc1=O)CCC2,-3%
4,COc1ccc(S(=O)(=O)N2CCC(c3cc(N)on3)CC2)cc1Cl,40%
5,N#Cc1c(NC(=O)Nc2cn3ccccc3c2C#N)cn2ccccc12,35%
6,Cc1ccccc1N1C(O)=Nc2ccccc2S1(=O)=O,-19%
7,CCNC(=O)C(=O)NCc1ccc(OC)cc1,-20%
8,CCc1ccc(C2=Nc3cccnc3N(CC(=O)Nc3c(C)cc(C)cc3C)C(=O)C2)cc1,2%
9,CCn1c(=O)c(N2CCC[C@H](C(=O)NCc3cccc(C)c3)C2)nc2ccccc21,14%
10,CC1CCCN(c2nc(O)c3c(n2)NC(=O)CC3c2cccc(C(F)(F)F)c2)C1 (stereo not given),9%
11,O=S(=O)(c1ccc2nncn2c1)N(Cc1cccc(Cl)c1)c1ccccc1,9%
12,CC(=O)c1cc(-c2cc(O)cc(CC[C@H]3CCCCN3)c2)ccc1O,85%
13,Cc1ccccc1N1C2=CCCCCN2C[C@]1(O)c1ccc(Br)cc1,14%
14,COc1ccc(C(=O)N2c3ncnn3C(c3ccccc3)CC2c2ccc(C)cc2)cc1OC (stereo not given),98%
15,O=C(CN1CCOCC1)N1CCN(CCCOc2ccccc2)CC1,9%
16,CC(=O)N[C@H]1CCc2nc(N)sc2C1,13%
17,Cc1ccnc(Nc2ccc(N3CCNCC3)nn2)c1,65%
18,Cc1nnc2sc(-c3cnn(-c4ccccn4)c3C(F)(F)F)nn12,-4%
19,O=C(NCCOc1cccc(F)c1)c1cccnc1NC1CCCC1,1%
20,Cc1cccnc1NC(=O)OC(C)(C)C,10%
21,Cc1ccc(C)c(C(=O)Cn2nc3ccc(-c4ccc(Cl)cc4)nn3c2=O)c1,6%
22,C[C@@H]1C[C@@H](Nc2ccccc2)c2ccccc2N1C(=O)COc1ccc(Br)cc1,10%
23,COc1ccc(-[n+]2c(-c3ccccc3)cn3c2CCC3)cc1,59%
24,O=C(CCNC(=O)C1CC1c1c(F)cccc1Cl)NC1CCS(=O)(=O)C1 (stereo not given),-19%
25,CC(C)(C)C1CC(NC(=O)C2CC=CC2)CCO1 (stereo not given),-1%
